Only some compounds are listed: those with a hit (about 4.6% of all), similar ones and a draw of the others.
GRIN3A LBD mod: NR3A (human) ligand-binding domain modulation; AID 1259313; 2.5% of 340,000 active; Tm shift relative to glycine control, % at 25 µM; NR3A LBD differential scanning fluorimetry, Tm shift; 0% = protein alone, 100% = glycine-bound protein;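 active means melting temperature shift of at least 10% of the positive control shift, at one fixed dose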
ADAM17 inh: inhibitors of human ADAM17; P78536; recombinant ADAM17, EDANS/DABCYL FRET peptide cleavage; inhibition, % at 6.95 µM; 0.83% of 370,000 active;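 active means inhibition above the mean of compounds lying between control limits plus 3 SD, set per campaign, cut at about 8.5% in these data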;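 further: 0% = DMSO-only wells as the low control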
ADAM10 inh: ADAM10 inhibition, QFRET primary screen | O14672 | recombinant ADAM10, EDANS/DABCYL FRET peptide cleavage, 3 h | AID 720582 | 0.62% of 370,000 active | inhibition, % at 7 µM;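 active means inhibition above a per-campaign cutoff equal to the mean of compounds falling between control-based bounds plus 3 SD, cut at about 20% in these data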;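 further: 0% = DMSO wells while the 100% control is not disclosed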
proKLK7 act: activators of human kallikrein-7 zymogen; 0.9% of 370,000 active; P49862; purified proKLK7, EDANS-DABCYL substrate fluorescence; 100% is mature enzyme control, 0% vehicle; AID 652039; activation, % at 7 µM;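 active means activation above the mean of all tested compounds plus 3 SD, computed per campaign excluding outliers beyond control limits, cut at about 13% in these data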
Target sequence (P49862 whole entry, looked up): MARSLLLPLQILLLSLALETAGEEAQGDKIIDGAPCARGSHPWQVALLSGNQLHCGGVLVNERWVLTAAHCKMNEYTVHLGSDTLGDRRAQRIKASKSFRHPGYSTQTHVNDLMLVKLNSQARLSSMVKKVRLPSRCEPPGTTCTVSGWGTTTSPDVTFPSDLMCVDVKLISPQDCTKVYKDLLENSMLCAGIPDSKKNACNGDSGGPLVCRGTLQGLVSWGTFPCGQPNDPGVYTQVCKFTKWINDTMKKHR
FAS-TE inh: blocks the thioesterase domain of human fatty acid synthase. recombinant FAS-TE, OMFH fluorogenic substrate, fluorescence endpoint. inhibition, % at 15 µM. 0.67% of 360,000 active. AID 602261;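 active means compounds whose normalised, plate-corrected inhibition of enzyme fluorescence in the single-dose primary screen is 50% or more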;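 further: 0% = DMSO with enzyme and 100% = substrate without enzyme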
proKLK7 act conf: proKLK7 activation, confirmation. 68% of 3,200 active. purified proKLK7, EDANS-DABCYL substrate fluorescence; scaled: vehicle 0, mature enzyme 100. AID 686949. shares compounds with proKLK7 act. activation, % at 7 µM;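 active means activation, as change over the incubation, above the mean of all tested compounds plus 3 SD, cut at about 13% in these data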
EDANS-DABCYL int: fluorescence interference counter-screen for KLK7 activators | shares compounds with proKLK7 act | EDANS-DABCYL substrate fluorescence interference, no enzyme, 4 h; solvent 0%, active enzyme control 100% | activation, % at 7 µM | 80% of 3,200 active | AID 686952;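 active means activation above the all-compound mean plus 3 SD, ignoring values outside control-based bounds, cut at about 4.8% in these data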;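 further: value is the 4 h activation minus the activation read at time zero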
K7 EDANS ctr: optically interferes with EDANS-DABCYL fluorescence, kallikrein-7 activator counter-screen; shares compounds with proKLK7 act; EDANS-DABCYL peptide fluorescence interference, no enzyme; EC50, µM; 20% of 250 active; AID 720493;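 active means compounds that raise the fluorescence signal in this interference counterscreen, with EC50 at or below 10 µM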;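 further: intact quenched peptide substrate alone read at 355 nm excitation and 520 nm emission; signal is fluorescence gain from T0 to T4 after four hours at room temperature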
The depositor's hits bear a star; i = inactive; nt = no result shown.

SMILES	GRIN3A LBD mod	ADAM17 inh	ADAM10 inh	proKLK7 act	FAS-TE inh	proKLK7 act conf	EDANS-DABCYL int	others
COc1ccc(C(=O)Nc2ccc(S(=O)(=O)Nc3nccc(C)n3)cc2)cc1	1.2	2.2	8.3	0.1	-6.3	nt	nt
O=C(C(=O)N1CCC(CNS(=O)(=O)c2ccc(OC(F)(F)F)cc2)CC1)c1cc2ccccc2o1	nt	2.7	-2.9	0.0	nt	nt	nt
Cc1ccc(C(=O)Nc2nc3c(s2)CCCC3)o1	-0.4	-0.9	-10.2	0.9	-5.2	nt	nt
COCCNc1cc(C)nc2c(-c3ccccc3OC)c(C)nn12	2.6	-3.3	-17.6	0.2	-3.3	nt	nt
Cc1[nH]c2ccccc2c1/C=N/n1cnnc1	0.9	-1.4	0.9	0.0	-3.1	nt	nt
Cc1cc(NCCO)c2cc(O)ccc2n1	0.0	i	i	80.6*	-4.5	63.7*	68.6*
COC(=O)C[C@@H]1CC[C@H]2[C@@H](COc3ccc(NC(=O)Nc4ccccc4C)cc3C(=O)N2C)O1	nt	1.2	1.0	0.3	nt	nt	nt
CCOC(=O)c1c(NC(=O)c2ccco2)n(C2CCCCC2)c2nc3ccccc3nc12	0.1	-180.3	i	20.9*	5.6	-18.6	-28.0
COc1ccccc1-c1coc2c(CN3CCOCC3)c(O)ccc2c1=O	0.5	i	i	158.8*	-3.1	66.3*	57.8*
C=CCOC(=O)C1=C[C@H](c2coc3ccccc3c2=O)C[C@H](OCc2ccc(CO)cc2)O1	-1.2	-4.4	-5.3	0.3	1.9	nt	nt
CCCCCCCCN1C(=O)[C@@H](CC(=O)N2CCCCC2)C[C@@]2(C(=O)OC)C1=C[C@H](C(C)C)O[C@@H]2C1CC1	nt	-1.7	-1.5	-0.3	nt	nt	nt
COc1cccc(CC(=O)NCC2CCN(C(=O)C(=O)c3cccs3)CC2)c1	nt	-3.2	0.9	-0.2	nt	nt	nt
O=C(NNS(=O)(=O)c1ccccc1)c1cnn(-c2ccccc2)c1-n1cccc1	-2.2	0.4	-2.8	0.2	-4.3	nt	nt
CCCC(=O)Nc1ccc(C(=O)Nc2nnc(COC)s2)cc1	-26.5	0.3	4.8	-0.8	-7.5	nt	nt
Cc1cc(C)c2c(n1)nn1c(NCCN3CCOCC3)cc(C)nc21	2.6	i	i	33.4*	-7.6	40.3*	31.9*	K7 EDANS ctr=>69.5
COc1ccc(OC)c2c(=O)cc(C(=O)O)[nH]c12	0.9	-7.4	-6.8	0.1	-7.8	nt	nt
Nc1c(C(=O)OCC(=O)Nc2ccc(Cl)cc2[N+](=O)[O-])[nH]c(=O)[nH]c1=O	1.6	-2.1	-5.9	13.5*	-1.5	136.3*	137.4*
COc1cccc(Oc2c(C)oc3c(CN4CCCC4)c(O)ccc3c2=O)c1	-0.5	i	i	75.4*	-6.4	73.7*	78.2*
CC(C)OC(=O)CC(=O)CSc1nc2c(cc1C#N)CCC2	1.9	-19.0	-53.0	21.8*	-1.7	89.8*	92.1*
CC1CCN(C(=O)c2[nH]cnc2C(=O)NCc2ccccc2)CC1	0.2	-6.6	-5.2	0.5	-6.7	nt	nt
Nc1[nH]c(C(=O)c2ccccc2)c(-c2cccc3ccccc23)c1C(=O)c1ccc(Br)cc1	nt	1.9	1.2	0.6	nt	nt	nt
N=C1c2c(cc(=O)n3c2[nH]c2ccccc23)CN1CCN1CCOCC1	-1.5	i	i	14.9*	-3.1	-5.7	-6.0
Cc1sc(NC(=O)c2oc3ccccc3c2C)c(C#N)c1C	-0.2	nt	nt	nt	-4.5	nt	nt
COc1cccc(OC[C@@H](O)CN2CCC(C(O)(c3ccccc3)c3ccccc3)CC2)c1	nt	1.9	-1.6	-0.5	nt	nt	nt
CCOc1ccc(S(=O)(=O)N2CCN(C(=O)Cc3ccc(S(=O)(=O)N4CCOCC4)s3)CC2)cc1	-1.8	-1.6	-8.4	-0.2	23.3	nt	nt
SMILES	GRIN3A LBD mod	ADAM17 inh	ADAM10 inh	proKLK7 act	FAS-TE inh	proKLK7 act conf	EDANS-DABCYL int	others
CCOC(=O)CC(=O)CSc1nc2c(cc1C#N)CCCCCC2	2.0	-14.0	-33.1	13.3*	1.7	60.0*	58.1*
C/C(=N/NC(=O)CSc1nnc(-c2ccccc2)n1-c1ccc(Cl)cc1)c1cccc(O)c1	nt	1.8	6.2	0.2	nt	nt	nt
O=C(O)c1cc(-c2cccc(Cl)c2)nc2nc(N3CCCCC3)sc12	-9.8	i	i	26.1*	-2.6	30.9*	31.0*
O=C(Nc1ccc2c(c1)OCCO2)c1oc2ccccc2c1NC(=O)C1CC1	-4.3	-2.6	-3.6	0.4	22.9	nt	nt
COc1cc(OC)cc(-c2sc3ccc(OC)cc3c2-c2ccc(O)cc2)c1	7.0	8.3	2.8	-1.7	27.7	nt	nt
COc1ccc(-c2cn3cccnc3n2)cc1NC(=O)c1cc(OC)c(OC)c(OC)c1	-0.4	-189.3	i	5.2	-3.8	nt	nt
CCN(CC)Cc1c(O)c(Cl)cc2c(C)c(C)c(=O)oc12	1.0	i	i	57.9*	-5.9	66.0*	82.9*
COCC(=O)Nc1nc(-c2ccc([N+](=O)[O-])cc2)cs1	0.2	0.8	-3.4	109.2*	11.0	-2.1	-2.0
COc1ccccc1CNS(=O)(=O)c1ccc(-n2cnnn2)c(C)c1	-0.5	-4.1	-3.2	-0.2	-3.0	nt	nt
C[C@@H]1C(c2ccc(F)cc2)=NN(c2ccccc2)[C@H]1C(=O)N1CCOC1=O	-4.7	-12.0	-46.0	21.3*	11.5	12.6*	24.1*
COc1ccccc1Oc1coc2c(CN3CCOCC3)c(O)ccc2c1=O	0.4	-484.1	i	193.3*	-3.0	67.7*	79.5*
CC1=CC(c2ccccc2)n2nc(N3C(=O)C4CC=CCC4C3=O)nc2N1 (stereo unspecified)	0.0	i	i	113.3*	-6.5	210.7*	191.0*
Nc1ccccc1-c1nc2ccccc2c(=O)o1	-2.3	-91.9	-197.9	15.1*	10.6	5.8	4.0
CC1=CC(c2ccccc2)n2nc(N3C(=O)CCC3=O)nc2N1 (stereo unspecified)	1.0	-485.2	i	76.0*	-5.0	112.4*	142.2*
N#CCn1cc(/C=N/NC(=O)c2cc3c(ccc4ccccc43)o2)c2ccccc21	24.8*	-51.7	-101.2	35.5*	4.0	-35.7	-2.6
Cc1c(CCC(=O)NCCCN2CCCC2=O)c(=O)oc2c(C)c(O)ccc12	0.8	i	i	79.0*	-4.2	62.5*	77.4*

Source: PubChem
